Inconclusive results are not listed. A structure can be active in one record and inactive in another. Calls of active or inactive are those of the source. The calls were made as follows, unless noted: active = hit-call score of the fitted dose curve at least 0.9, where 1 is the maximum; inactive = score below 0.9.

Test [1] addresses Retinoic acid receptor RXR-alpha (Homo sapiens) (UniProt P19793). Nature of the test: ATG_RXRa_TRANS: Attagene TRANS-FACTORIAL HepG2 Assay for human Retinoid X Receptor alpha (RXRa) (AID 2283012; active = hit-call score of the fitted dose curve at least 0.9, where 1 is the maximum). A digest of the protocol: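 HepG2 cells transiently transfected with GAL4-UAS reporter units and chimeric RXRa-Gal4 protein, treated 24 h. Reporter mRNA measured by RT-PCR, fluorescent labelling, HpaI digestion and capillary electrophoresis. Induction fitted against DMSO.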

For test [2], the target named is human Thyroid Receptor alpha (THRa1), THRA (gene 7067) (UniProt P10827). In words: ATG_THRa1_TRANS: Attagene TRANS-FACTORIAL HepG2 Assay for human Thyroid Receptor alpha (THRa1) (AID 2283014; active = hit-call score of the fitted dose curve at least 0.9, where 1 is the maximum). In a few lines: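 HepG2 cells transiently transfected with multiplexed GAL4-UAS reporter units for exogenous chimeric THRa1-Gal4; reporter mRNA measured 24 h after dosing by RT-PCR, 6-FAM labelling, HpaI digestion and capillary electrophoresis. Gain-of-signal fitted versus DMSO baseline.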
Sequence of human Thyroid Receptor alpha (THRa1), THRA (gene 7067) (P10827 whole entry, looked up, the tested form may be a part): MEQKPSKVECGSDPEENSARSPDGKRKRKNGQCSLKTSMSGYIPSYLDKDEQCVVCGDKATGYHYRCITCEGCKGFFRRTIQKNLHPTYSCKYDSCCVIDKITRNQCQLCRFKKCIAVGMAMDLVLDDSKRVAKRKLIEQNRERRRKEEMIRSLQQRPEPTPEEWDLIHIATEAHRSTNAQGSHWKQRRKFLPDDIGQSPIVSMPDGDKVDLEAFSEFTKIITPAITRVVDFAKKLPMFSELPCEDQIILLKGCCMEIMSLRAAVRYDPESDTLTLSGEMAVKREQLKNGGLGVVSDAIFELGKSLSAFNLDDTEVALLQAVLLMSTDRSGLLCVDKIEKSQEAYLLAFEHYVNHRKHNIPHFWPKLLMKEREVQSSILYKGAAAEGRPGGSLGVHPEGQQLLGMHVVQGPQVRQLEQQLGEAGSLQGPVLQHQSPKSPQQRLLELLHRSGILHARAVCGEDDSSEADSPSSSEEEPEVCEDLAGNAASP

Test [3] concerns the target human Vitamin D Receptor (VDR), VDR (gene 7421) (UniProt P11473). In words: ATG_VDR_TRANS: Attagene TRANS-FACTORIAL HepG2 Assay for human Vitamin D Receptor (VDR) (AID 2283022; active = hit-call score of the fitted dose curve at least 0.9, where 1 is the maximum). A digest of the protocol:
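HepG2 cells were transiently transfected with multiple GAL4-UAS reporter units, so signal reflects exogenous chimeric receptor-Gal4 activity. After 24 h compound exposure, reporter mRNA was measured by RT-PCR, fluorescent labelling and capillary electrophoresis, fitted for gain of signal versus DMSO.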

The target of test [4] is human Retinoid X Receptor beta (RXRb), RXRB (gene 6257) (UniProt P28702). In words: ATG_RXRb_TRANS: Attagene TRANS-FACTORIAL HepG2 Assay for human Retinoid X Receptor beta (RXRb) (AID 2283013; active = hit-call score of the fitted dose curve at least 0.9, where 1 is the maximum). In a few lines:
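HepG2 cells were transiently transfected with multiplexed GAL4-UAS reporters and a chimeric RXRb-Gal4 construct, then exposed for 24 h. Reporter mRNA was quantified by RT-PCR, FAM labeling, HpaI digestion and capillary electrophoresis; gain of signal was scored against DMSO.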

Read-out in test [5]: E-selectin (Homo sapiens) (UniProt P16581)
Nature of the test: BSK_3C_Eselectin: BioMAP Diversity Plus: 3C Assay for Eselectin Biomarker Activity (AID 2283015). The settings on record: primary human endothelial cells (HUVEC); actives raise or lower the signal. A digest of the protocol:
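Primary human umbilical vein endothelial cells (3C system) were dosed with chemical and cell-surface E-selectin measured by ELISA 24 h later. Bidirectional curve fitting used DMSO as negative control and baseline.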

Read-out in test [6]: Interleukin-1 alpha (IL1a), IL1A (gene 3552)
Nature of the test: BSK_BE3C_IL1a: BioMAP Diversity Plus: BE3C Assay for Interleukin-1 alpha (IL1a) Biomarker Activity (AID 2283016). The settings on record: primary human bronchial epithelial cells; actives raise or lower the signal. In a few lines: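 Human primary bronchial epithelial cells, 24 h chemical exposure; IL-1a quantified by ELISA, fitted bidirectionally against DMSO. Cytotoxicity assessed in parallel by SRB total-protein staining at the time of measurement.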

Read-out in test [7]: Monocyte Chemoattractant Protein-1 (MCP1), CCL2 (gene 6347)
In words: BSK_3C_MCP1: BioMAP Diversity Plus: 3C Assay for Monocyte Chemoattractant Protein-1 (MCP1) Biomarker Activity (AID 2283017). Particulars: primary human endothelial cells (HUVEC); actives raise or lower the signal. A digest of the protocol:
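Primary human umbilical vein endothelial cells (3C system) were exposed to test chemical for 24 h, after which MCP-1 was quantified by ELISA. Activity was fitted bidirectionally against DMSO as negative control and baseline.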

Read-out in test [8]: Monocyte Chemoattractant Protein-1 (MCP1), CCL2 (gene 6347)
In words: BSK_4H_MCP1: BioMAP Diversity Plus: 4H Assay for Monocyte Chemoattractant Protein-1 (MCP1) Biomarker Activity (AID 2283018). Particulars: primary human endothelial cells (HUVEC); actives raise or lower the signal. In a few lines: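 Human umbilical vein endothelial cells (4H system) exposed to chemicals for 24 h in 96-well format. MCP-1 measured by ELISA; bidirectional fitting against DMSO, with SRB total-protein staining in parallel cultures for cytotoxicity.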

Read-out in test [9]: Human Leukocyte Antigen - DR isotype (HLADR), HLA-DRA (gene 3122)
In words: BSK_3C_HLADR: BioMAP Diversity Plus: 3C Assay for Human Leukocyte Antigen - DR isotype (HLADR) Biomarker Activity (AID 2283019).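 As to outcome: ELISA of cell-surface HLA-DR on HUVEC 24 h after dosing.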 Particulars: primary human endothelial cells (HUVEC); actives raise or lower the signal. In a few lines:
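Primary human umbilical vein endothelial cells (3C system) were dosed with compound and cell-surface HLA-DR was quantified by ELISA at 24 h. Activity was fitted bidirectionally against DMSO as negative control and baseline.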

Read-out in test [10]: Interleukin-8 (IL8), CXCL8 (gene 3576)
Nature of the test: BSK_3C_IL8: BioMAP Diversity Plus: 3C Assay for Interleukin-8 (IL8) Biomarker Activity (AID 2283020). Particulars: primary human endothelial cells (HUVEC); actives raise or lower the signal. In a few lines: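 Primary human umbilical vein endothelial cells were dosed for 24 h. IL-8 was quantified by ELISA and fitted bidirectionally against DMSO. Cytotoxicity was assessed in parallel cultures by SRB staining at 560 nm.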

Read-out in test [11]: Monokine induced gamma interferon (MIG), CXCL9 (gene 4283)
Nature of the test: BSK_3C_MIG: BioMAP Diversity Plus: 3C Assay for Monokine induced gamma interferon (MIG) Biomarker Activity (AID 2283021). Particulars: primary human endothelial cells (HUVEC); actives raise or lower the signal. In a few lines:
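HUVEC primary endothelial cultures dosed with chemical; MIG quantified by ELISA at 24 h. Data fitted bidirectionally against DMSO control, with parallel SRB total-protein staining for cytotoxicity.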

The nature of test [12]: BSK_3C_SRB: Viability Assessment in the BioMAP Diversity Plus: 3C Assay (AID 2283023).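 Also: fitted both ways against DMSO so a hit may be signal rise or drop.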 The settings on record: primary human endothelial cells (HUVEC). In a few lines:
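Primary human umbilical vein endothelial cells in the 3C system were read 24 h after compound dosing. Total protein was stained with 0.1% sulforhodamine B after 10% TCA fixation and read at 560 nm, with bidirectional fitting against DMSO as baseline.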

Read-out in test [13]: Matrix Metallopeptidase 1 (MMP1), MMP1 (gene 4312)
Nature of the test: BSK_BE3C_MMP1: BioMAP Diversity Plus: BE3C Assay for Matrix Metallopeptidase 1 (MMP1) Biomarker Activity (AID 2283024). The settings on record: primary human bronchial epithelial cells; actives raise or lower the signal. A digest of the protocol: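 Human primary bronchial epithelial cells (BE3C system) dosed for 24 h; MMP-1 quantified by ELISA. Bidirectional fit against DMSO; cytotoxicity tracked in parallel cultures by SRB total-protein staining.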

Test [14] is described as follows: BSK_3C_Vis: BioMAP Diversity Plus: 3C Assay for Morphology Visualization (AID 2283025).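 Also: light microscopy image of cell morphology used as background control; fitted both ways so gain or loss versus DMSO counts.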 The settings on record: primary human endothelial cells (HUVEC). A digest of the protocol: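 Human umbilical vein endothelial cell morphology was inspected by light microscopy 24 h after chemical dosing; scored bidirectionally relative to DMSO.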
Read-out in test [15]: Pselectin, SELP (gene 6403)
Nature of the test: BSK_4H_Pselectin: BioMAP Diversity Plus: 4H Assay for Pselectin Biomarker Activity (AID 2283026). Particulars: primary human endothelial cells (HUVEC); actives raise or lower the signal. In a few lines: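 Primary human umbilical vein endothelial cells were treated 24 h, and cell-surface P-selectin was then quantified by ELISA. Bidirectional fit versus DMSO; cytotoxicity checked in parallel cultures by SRB total-protein staining.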

Test [16] can be described thus: BSK_BE3C_SRB: Viability Assessment in the BioMAP Diversity Plus: BE3C Assay (AID 2283028). The settings on record: primary human bronchial epithelial cells. In a few lines: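 Human primary bronchial epithelial cells were exposed to test chemicals for 24 h. Total protein in parallel cultures was then measured by staining with 0.1% sulforhodamine B after 10% TCA fixation, with absorbance read at 560 nm. Activity was fitted bidirectionally against DMSO.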

Read-out in test [17]: Thrombomodulin, THBD (gene 7056)
Nature of the test: BSK_3C_Thrombomodulin: BioMAP Diversity Plus: 3C Assay for Thrombomodulin Biomarker Activity (AID 2283029). The settings on record: primary human endothelial cells (HUVEC); actives raise or lower the signal. A digest of the protocol: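 Human umbilical vein endothelial cells were exposed to chemicals for 24 h; cell-surface thrombomodulin quantified by ELISA, with bidirectional fitting against DMSO baseline.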

Read-out in test [18]: Urokinase-type plasminogen activator receptor (uPAR), PLAUR (gene 5329)
Nature of the test: BSK_4H_uPAR: BioMAP Diversity Plus: 4H Assay for Urokinase-type plasminogen activator receptor (uPAR) Biomarker Activity (AID 2283030). The settings on record: primary human endothelial cells (HUVEC); actives raise or lower the signal. A digest of the protocol: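 Primary human umbilical vein endothelial cells were exposed to chemical for 24 h before cell-surface uPAR was quantified by ELISA. Activity was fitted bidirectionally against the DMSO negative control baseline.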

The nature of test [19]: BSK_4H_SRB: Viability Assessment in the BioMAP Diversity Plus: 4H Assay (AID 2283027).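 Also: cells exposed to compound for 24 h before staining.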 Particulars: primary human endothelial cells (HUVEC). A digest of the protocol: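 Human umbilical vein endothelial cells were dosed with chemical and, after 24 h, fixed with 10% TCA, stained with 0.1% sulforhodamine B, and read at 560 nm to give total protein as a cytotoxicity measure. Bidirectional fitting relative to DMSO control.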

Sequence of E-selectin (Homo sapiens) (P16581 whole entry, looked up): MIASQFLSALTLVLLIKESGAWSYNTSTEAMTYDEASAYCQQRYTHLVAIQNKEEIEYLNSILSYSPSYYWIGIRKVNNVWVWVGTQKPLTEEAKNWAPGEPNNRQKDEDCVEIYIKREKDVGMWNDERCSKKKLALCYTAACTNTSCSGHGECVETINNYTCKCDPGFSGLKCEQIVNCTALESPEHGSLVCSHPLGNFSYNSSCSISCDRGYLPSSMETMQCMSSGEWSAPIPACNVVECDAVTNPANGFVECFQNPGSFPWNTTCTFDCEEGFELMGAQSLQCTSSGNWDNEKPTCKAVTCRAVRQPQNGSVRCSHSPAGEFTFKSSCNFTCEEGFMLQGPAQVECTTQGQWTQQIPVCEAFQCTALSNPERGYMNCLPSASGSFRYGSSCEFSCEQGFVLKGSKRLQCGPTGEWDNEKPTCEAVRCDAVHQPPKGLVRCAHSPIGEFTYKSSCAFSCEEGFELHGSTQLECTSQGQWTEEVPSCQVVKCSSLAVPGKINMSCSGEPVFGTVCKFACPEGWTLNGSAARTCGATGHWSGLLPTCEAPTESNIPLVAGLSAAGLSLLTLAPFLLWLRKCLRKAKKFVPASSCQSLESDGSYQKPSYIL
Sequence of human Retinoid X Receptor beta (RXRb), RXRB (gene 6257) (P28702 whole entry, looked up, the tested form may be a part): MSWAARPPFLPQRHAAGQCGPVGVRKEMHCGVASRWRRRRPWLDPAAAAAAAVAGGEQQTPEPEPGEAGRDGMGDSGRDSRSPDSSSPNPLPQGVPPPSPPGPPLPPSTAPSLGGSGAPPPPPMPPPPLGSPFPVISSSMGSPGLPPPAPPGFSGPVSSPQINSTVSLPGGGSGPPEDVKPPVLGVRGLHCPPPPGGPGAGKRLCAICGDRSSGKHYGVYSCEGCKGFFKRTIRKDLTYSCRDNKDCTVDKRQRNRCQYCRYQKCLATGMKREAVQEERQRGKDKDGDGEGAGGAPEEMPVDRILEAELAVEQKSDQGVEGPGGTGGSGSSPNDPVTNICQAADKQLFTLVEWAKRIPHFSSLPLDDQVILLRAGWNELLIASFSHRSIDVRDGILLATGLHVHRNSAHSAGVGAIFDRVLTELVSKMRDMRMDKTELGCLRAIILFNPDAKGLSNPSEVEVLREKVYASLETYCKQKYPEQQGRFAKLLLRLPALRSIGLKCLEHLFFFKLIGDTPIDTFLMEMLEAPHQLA
Sequence of Retinoic acid receptor RXR-alpha (Homo sapiens) (P19793 whole entry, looked up, the tested form may be a part): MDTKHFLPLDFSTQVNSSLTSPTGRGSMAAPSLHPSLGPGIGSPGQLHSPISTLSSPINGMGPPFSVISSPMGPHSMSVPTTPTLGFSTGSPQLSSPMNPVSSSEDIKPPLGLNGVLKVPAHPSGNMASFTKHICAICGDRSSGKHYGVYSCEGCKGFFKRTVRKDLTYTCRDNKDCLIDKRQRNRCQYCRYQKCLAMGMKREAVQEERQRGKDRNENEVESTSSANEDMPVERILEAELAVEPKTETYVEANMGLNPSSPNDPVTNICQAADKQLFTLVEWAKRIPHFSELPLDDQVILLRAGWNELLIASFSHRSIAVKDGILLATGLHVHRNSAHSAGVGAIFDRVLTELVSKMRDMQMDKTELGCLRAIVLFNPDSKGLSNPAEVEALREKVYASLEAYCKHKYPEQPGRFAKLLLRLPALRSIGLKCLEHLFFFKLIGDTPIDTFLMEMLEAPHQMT
Sequence of human Vitamin D Receptor (VDR), VDR (gene 7421) (P11473 whole entry, looked up, the tested form may be a part): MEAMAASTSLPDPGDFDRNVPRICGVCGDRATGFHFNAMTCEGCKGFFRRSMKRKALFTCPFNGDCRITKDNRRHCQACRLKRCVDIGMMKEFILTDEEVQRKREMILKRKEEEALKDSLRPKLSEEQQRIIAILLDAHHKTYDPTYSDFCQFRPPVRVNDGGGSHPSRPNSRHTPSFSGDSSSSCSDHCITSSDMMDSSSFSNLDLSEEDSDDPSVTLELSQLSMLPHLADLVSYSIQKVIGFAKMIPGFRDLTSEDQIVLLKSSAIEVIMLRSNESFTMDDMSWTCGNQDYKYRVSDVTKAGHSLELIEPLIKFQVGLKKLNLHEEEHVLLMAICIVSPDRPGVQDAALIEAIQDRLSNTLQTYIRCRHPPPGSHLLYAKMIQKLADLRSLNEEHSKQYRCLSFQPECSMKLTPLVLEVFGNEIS

`CC(=O)C1=C(C)[C@@H]2C[C@@]3(C1)[C@H](C)CC[C@H]3C2(C)C`: the compound was called inactive in test [1], in test [2] and in test [3].

Take `C=CC(=O)OCCCCCC`: the compound was called inactive in [1] and in test [2].

For orientation: AC50 means the concentration at which the activity in the assay is half-maximal. As to `Cc1cc(O)c2c(c1)C(=O)c1cc(O)cc(O)c1C2=O`, the compound was called inactive in test [1]. Also, in test [2], the AC50 is 12.6 µM (active).

Take `OC[C@@H](O)[C@H](O)[C@@H](O)[C@@H](O)CO`: the outcome in test [1] and in test [3] was inactive. Moreover, in test [4], the AC50 was 54.2 µM (active).

As to `O=C(O)c1cccc(Cl)n1`, the call in [1], in [2] and in test [3] was inactive.

For `CCCCCCCC1CCCC1=O` (stereo unspecified), the compound was classed as inactive in [1], in [8], in [11], in test [16] and in [17]. Also, the AC50 in test [5] is 31.3 µM (active); in [6] it was 34.1 µM (active); in test [7], 31.1 µM (active); in [9], 31.6 µM (active); in test [10], 25.2 µM (active); in [12] it was 32.9 µM (active). Further, the AC50 in test [13] is 32800 nM (active); in [14] it was 37.8 µM (active); in test [15], 32.8 µM (active); in test [18], 30.7 µM (active).

On to `COc1ccc(N)c(C)c1`, for which the compound was called inactive in [1], in [4] and in [3]. Further, the AC50 in [2] is 73.2 µM (active).

Turning to `CCCCCC1C(=O)CCC1CC(=O)OC` (stereo unspecified), the call in test [1] and in test [2] was inactive.

For `CCn1cc(C(=O)O)c(=O)c2ccc(C)nc21`, the call in [1], in [5], in test [6], in test [7], in test [8] and in [9] was inactive. The outcome in test [10], in test [11], in [3], in test [12], in test [13] and in test [15] was inactive. The outcome in test [19], in test [16], in [17] and in test [18] was inactive.

For `O=C(OCc1ccccc1)c1ccccc1O`, the compound was called inactive in test [1], in [2] and in test [3].

Regarding `[Cl][Dy]([Cl])[Cl]`, the compound was called inactive in test [1], in [4], in [2] and in test [3].

For `c1ccc(OCCOc2ccccc2)cc1`, the outcome in test [1], in [2], in [5], in [6], in test [7] and in test [8] was inactive. In addition, the result in test [9], in test [10], in test [11], in [12], in test [13] and in [15] was inactive. Also, the outcome in test [16], in test [17] and in test [18] was inactive. The AC50 in test [13] is 65.4 nM (active).

Take `CCCCOCCOC(=O)c1ccccc1C(=O)OCCOCCCC`: the outcome in [1] and in test [2] was inactive.

With `c1ccc(Sc2ccccc2)cc1`, the call in test [1], in [2], in test [11] and in test [16] was inactive. Further, the AC50 in test [5] was 29.9 µM (active); in test [6], 33.2 µM (active); in [7] it was 29.1 µM (active); in test [8], 20 µM (active); in test [9] it was 30.3 µM (active); in test [10], 20 µM (active). In addition, the AC50 in [12] was 32.3 µM (active); in test [13], 16 nM (active); in test [14] it was 37.8 µM (active); in test [15], 29.6 µM (active); in [17] it was 20 µM (active); in test [18], 32.7 µM (active).

These data come from PubChem BioAssay (EPA / NIEHS).
